Active and inactive are the calls of the source.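 How the source made its calls, unless noted: active means NADPH fluorescence slope more negative than the mean of all samples by about 3 SD, 99.7% confidence; inactive means the rest.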
Experiments:
[1] = inhibitors of TNFa-induced NFkB p65 translocation, primary screen, imaging, HUVEC, MLSMR starter and 10KST1 sets (AID 438;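 active means inhibition above 20% together with a positive visual image hit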;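 further: compound added about 3h40 before a 20 min TNFalpha stimulation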;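 on inhibition: signal is the nuclear over cytoplasmic p65 intensity ratio per well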); conditions: HUVEC TNFa-induced p65 nuclear translocation; cell count: measured here: nuclei count (cytotoxicity indicator), at 2.08 µM; inhibition: at 2 µM, stronger effect = higher value, 0% TNFa-plus-vehicle, 100% no-TNFa wells
[2] = inhibitors of mutant huntingtin aggregation, primary screen, imaging, exon1htt(103Q)mCFP cells, high-content imaging (AID 483;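 active means visual image review flags a hit and inhibition of aggregation exceeds 20%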;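 further: compound exposure lasted 3 days before fixation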;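 on nuclei count: percent of the per-plate median nuclei count of sample wells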); conditions: exon1htt(103Q)mCFP cell line, aggregate imaging, at 2 µM; inhibition of aggregation: stronger effect = higher value; nuclei count: measured here: cell count, toxicity
[3] = inhibitors of E-selectin induction by TNFa, primary screen, imaging, HUVEC, immunofluorescence, MLSMR starter and 10KST1 sets (AID 487;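 active means visually confirmed hit in the image check and inhibition above 20%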;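 on inhibition: signal is fraction of cell area covered by stained E-selectin grains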;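 on nuclei count: 100% = median nuclei count of all wells on the same plate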); conditions: HUVEC TNFalpha-induced E-selectin immunofluorescence imaging, at 2 µM; inhibition: stronger effect = higher value; nuclei count: measured here: cell number, toxicity
[4] = target: Voltage-gated potassium channel subunit beta-2 (Rattus norvegicus) (UniProt P62483); experiment: KvBeta enzyme negative modulators, primary screen, biochemical, NADPH fluorescence (AID 622;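 active means fluorescence slope higher than the sample average by over 3 SD, cut at about -0.22 in these data, passing the limit was not always enough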;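 further: slope of raw intensity against log time taken from 70 to 1610 s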); conditions: recombinant KvBeta, 4-cyanobenzaldehyde reduction, at 10 µM, stronger effect = higher value
[5] = target: Voltage-gated potassium channel subunit beta-2 (Rattus norvegicus) (UniProt P62483); experiment: KvBeta positive modulators, primary screen, biochemical, NADPH fluorescence (AID 623); conditions: Recombinant KvBeta, NADPH fluorescence decrease slope, 10 min; at 10 µM; stronger effect = lower value;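 further: fluorescence intensity change per second fitted from 20 to 320 s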
[6] = target: Alpha-2C adrenergic receptor (Homo sapiens) (UniProt P18825); experiment: modulators of alpha2C/GIRK thallium flux, primary screen, cell-based, HEK293 alpha2C/GIRK1/2 (AID 624;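 active means fluorescence slope after compound addition differing from the mean of all screened samples at 99.7% confidence, in either direction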;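 further: slope of fluorescence ratio to pre-addition baseline per second over 15 to 24 s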); conditions: thallium flux BTC fluorescence, at 10 µM, actives lie on both sides
[7] = inhibitors of Sendai virus-induced IRF3 signaling, primary screen, TLR/RLR signaling modifier project, cell-based, Sendai virus stimulus, luciferase, 10K MLSCN set (AID 602276;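 active means inhibition at or above 50% at 10 µM; inactive means inhibition below 50%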;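 further: firefly luciferase from ISG56 promoter only with Renilla not read in this screen; 0% = Sendai virus plus DMSO and 100% = medium plus DMSO without virus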); conditions: HEK293 RL24 IRF3 luciferase reporter, at 10 µM, stronger effect = higher value
[8] = inhibitors of poly I:C-induced TLR3 signaling, primary screen, cell-based, poly I:C stimulus, luciferase, 10K MLSCN set (AID 602277;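 active means inhibition of the reporter signal at or above 50%; inactive means inhibition below 50%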); conditions: HEK293-TLR3 RL24 IRF3 luciferase reporter, at 10 µM, stronger effect = higher value

Voltage-gated potassium channel subunit beta-2 (Rattus norvegicus), sequence (P62483 whole entry, looked up): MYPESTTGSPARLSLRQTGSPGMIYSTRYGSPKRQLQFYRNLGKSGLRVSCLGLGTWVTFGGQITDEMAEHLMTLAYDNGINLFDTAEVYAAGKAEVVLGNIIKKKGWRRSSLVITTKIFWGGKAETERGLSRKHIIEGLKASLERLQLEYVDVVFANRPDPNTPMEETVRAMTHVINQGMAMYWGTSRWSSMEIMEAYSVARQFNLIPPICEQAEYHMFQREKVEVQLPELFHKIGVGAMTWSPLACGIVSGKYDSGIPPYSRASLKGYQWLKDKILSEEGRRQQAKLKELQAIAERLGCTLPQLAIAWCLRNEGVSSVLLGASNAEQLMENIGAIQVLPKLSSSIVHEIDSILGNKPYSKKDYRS
Alpha-2C adrenergic receptor (Homo sapiens), sequence (P18825 whole entry, looked up): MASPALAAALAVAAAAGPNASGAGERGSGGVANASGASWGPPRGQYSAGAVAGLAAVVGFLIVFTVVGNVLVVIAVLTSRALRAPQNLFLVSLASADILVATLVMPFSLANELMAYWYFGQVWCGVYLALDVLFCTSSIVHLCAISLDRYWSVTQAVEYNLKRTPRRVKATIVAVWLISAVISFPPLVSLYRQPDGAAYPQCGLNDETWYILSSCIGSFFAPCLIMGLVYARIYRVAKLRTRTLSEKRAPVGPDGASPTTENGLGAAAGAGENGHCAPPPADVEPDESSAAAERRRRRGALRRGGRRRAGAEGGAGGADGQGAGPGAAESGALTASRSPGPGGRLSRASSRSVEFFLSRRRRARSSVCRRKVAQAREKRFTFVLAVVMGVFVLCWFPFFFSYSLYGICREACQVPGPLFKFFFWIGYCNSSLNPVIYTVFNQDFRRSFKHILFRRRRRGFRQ

| SMILES | cell count [1] | inhibition [1] | inhibition of aggregation [2] | nuclei count [2] [%] | inhibition [3] | nuclei count [3] [%] | fluorescence slope [4] | NADPH fluorescence slope [5] | slope [6] | inhibition [7] | inhibition [8] |
| --- | --- | --- | --- | --- | --- | --- | --- | --- | --- | --- | --- |
| CC(=O)Nc1ccc2c(c1)nc(CCNC(=O)c1ccccc1)n2C | 450 | 1.3% (inactive) | -15.3% (inactive) | 92.7 | -62.8% (inactive) | 170 | -0.54 (inactive) | -4.9e-05 (inactive) | 0.00514 (inactive) | 1.9% (inactive) | 98.7% (active) |
| Nc1nc2n(n1)C(c1cccc(Br)c1)CC(c1ccccc1)N2 (stereo not drawn) | 645 | 13.8% (inactive) | -26.4% (inactive) | 114 | -39.6% (inactive) | 111 | -0.59 (inactive) | 9.1e-06 (inactive) | 0.00794 (inactive) | 13.2% (inactive) | 37% (inactive) |
| COc1cc2cc(C(c3nnnn3C3CCCC3)N(C)C3CCCCC3)c(=O)[nH]c2cc1OC (stereo not drawn) | 537 | -13.2% (inactive) | -34.3% (inactive) | 100 | -15.9% (inactive) | 108 | -0.465 (inactive) | -2e-05 (inactive) | 0.007 (inactive) | 12.4% (inactive) | 22% (inactive) |
| O=C(NCC1CCCO1)c1cccc(N2CCCC2=O)c1 (stereo not drawn) | 458 | -18.6% (inactive) | -1.3% (inactive) | 88.8 | -32.7% (inactive) | 115 | -0.376 (inactive) | 2.3e-06 (inactive) | 0.0057 (inactive) | 10.8% (inactive) | 4.03% (inactive) |
| Cn1c(=N)n(CC(=O)O)c2ccccc21 | 681 | -13.8% (inactive) | 6.2% (inactive) | 114 | -51.5% (inactive) | 131 | -0.595 (inactive) | -2.3e-05 (inactive) | 0.00551 (inactive) | 9.99% (inactive) | 11.8% (inactive) |
| COc1ccccc1NC(=O)N(C1CCCC1)C1CCN(C(C)=O)CC1 | 830 | 18.5% (inactive) | -7% (inactive) | 98 | -61.6% (inactive) | 123 | -0.582 (inactive) | -3.7e-05 (inactive) | 0.00578 (inactive) | 12.4% (inactive) | 34.4% (inactive) |
| CC1CCCCC1NC(=O)CCCc1nc2ccccc2c(=O)[nH]1 (stereo not drawn) | 364 | -2.1% (inactive) | 5.3% (inactive) | 87.7 | -11.1% (inactive) | 79.6 | -0.618 (inactive) | -2.3e-05 (inactive) | 0.00379 (inactive) | 7.71% (inactive) | 17.2% (inactive) |
| CCOC(=O)Cn1c(=N)n(CCOc2cccc(C)c2)c2ccccc21 | 426 | -18.5% (inactive) | 19.9% (inactive) | 108 | -112% (inactive) | 224 | -0.322 (inactive) | 2e-05 (inactive) | 0.00636 (inactive) | 11.4% (inactive) | 19.4% (inactive) |
| CC(NC(=O)c1cn(C)c2ccc(S(=O)(=O)N3CCCC3)cc2c1=O)c1ccc2c(c1)OCCO2 (stereo not drawn) | 766 | 0% (inactive) | 5.6% (inactive) | 98.3 | 3.8% (inactive) | 103 | -0.483 (inactive) | -0.000101 (inactive) | 0.00703 (inactive) | -4.57% (inactive) | 17% (inactive) |
| CCN(CC)C(=O)C1CCCc2c1[nH]c1ccc(Cl)cc21 (stereo not drawn) | 674 | -18.9% (inactive) | -0.9% (inactive) | 109 | -47.8% (inactive) | 104 | -0.539 (inactive) | -3.5e-05 (inactive) | 0.00741 (inactive) | -47.5% (inactive) | -12.1% (inactive) |
| CCC(C)C(=O)Nc1nc2c(s1)C(=O)CC(C)(C)C2 (stereo not drawn) | 612 | 6.9% (inactive) | -4.2% (inactive) | 102 | -8.8% (inactive) | 115 | -0.553 (inactive) | -2.6e-05 (inactive) | 0.00723 (inactive) | -7.18% (inactive) | -6.11% (inactive) |
| CC(C)Oc1cc2oc(=O)c3c(c2cc1Cl)CCC3 | 385 | 0.8% (inactive) | -21.6% (inactive) | 56.6 | -10.2% (inactive) | 96.1 | -0.445 (inactive) | 2.2e-05 (inactive) | 0.00687 (inactive) | -1.44% (inactive) | -17.4% (inactive) |
| CN(C)c1nc(SCCOC(=O)c2ccccc2)nc(N(C)C)n1 | 775 | -4.7% (inactive) | -21.8% (inactive) | 118 | -45.1% (inactive) | 102 | -0.385 (inactive) | 2.1e-06 (inactive) | 0.00433 (inactive) | 8.47% (inactive) | 11.2% (inactive) |
| COc1ccc(S(=O)(=O)N2CCN(CC(=O)Nc3ccc(C)c(F)c3)CC2)cc1 | 339 | -8.1% (inactive) | -0.4% (inactive) | 115 | -4.2% (inactive) | 80.5 | -0.518 (inactive) | 1.2e-05 (inactive) | 0.00517 (inactive) | 18.5% (inactive) | 23.8% (inactive) |
| CCCCNC(=O)c1nc2ncc(Br)cn2n1 | 665 | 0% (inactive) | -12.4% (inactive) | 109 | 56.5% (inactive) | 81.1 | -0.442 (inactive) | -7.5e-05 (inactive) | 0.00578 (inactive) | 12.8% (inactive) | 22.4% (inactive) |
| O=C1C2ON(c3ccc(Cl)cc3)C(c3ccco3)C2C(=O)N1c1ccccc1 (stereo not drawn) | 510 | -2% (inactive) | 15.7% (inactive) | 97 | -106% (inactive) | 107 | -0.511 (inactive) | -2.4e-05 (inactive) | 0.00581 (inactive) | -6.65% (inactive) | -3.63% (inactive) |
| COc1ccc2[nH]c(=O)c(CN(CC3CCCO3)C(=O)Nc3ccc(F)cc3)cc2c1 (stereo not drawn) | 621 | 3% (inactive) | 12.1% (inactive) | 95.3 | -38.1% (inactive) | 114 | -0.512 (inactive) | 7.8e-06 (inactive) | 0.00737 (inactive) | -18.3% (inactive) | -13.3% (inactive) |
| C=CCOc1ccc(/C(CC)=N/O)c(OC)c1 | 387 | 15.3% (inactive) | -5.5% (inactive) | 54.4 | -29.6% (inactive) | 117 | -0.442 (inactive) | -3.1e-05 (inactive) | 0.00515 (inactive) | -7.92% (inactive) | 0.412% (inactive) |
| COc1cccc(/C=N/n2c(-c3ccco3)nc3ccccc3c2=O)c1 | 692 | -0.9% (inactive) | -10.2% (inactive) | 74.5 | 33.1% (inactive) | 105 | -0.293 (inactive) | -4.4e-05 (inactive) | 0.00576 (inactive) | -12.1% (inactive) | -6.01% (inactive) |
| CCOC(=O)N1CCN(C(=O)CN2C(=O)COc3ccc(C)cc32)CC1 | 590 | 1.5% (inactive) | 9.7% (inactive) | 98.6 | -64.6% (inactive) | 107 | -0.364 (inactive) | -3.7e-05 (inactive) | 0.00215 (inactive) | 7.89% (inactive) | 29.7% (inactive) |
| COc1ccc(N(CC(=O)NCCSC(C)(C)C)S(C)(=O)=O)c(OC)c1 | 387 | -1.4% (inactive) | 12.9% (inactive) | 104 | -18.2% (inactive) | 120 | -0.537 (inactive) | 0.000155 (inactive) | 0.00708 (inactive) | 18.9% (inactive) | 20.9% (inactive) |
| COc1ccc(CCNc2nc(N3CCOCC3)nc(N3CCOCC3)n2)cc1OC | 229 | 10.4% (inactive) | 14.9% (inactive) | 66.5 | 15.6% (inactive) | 91.3 | -0.515 (inactive) | -3.3e-05 (inactive) | 0.00378 (inactive) | 15.3% (inactive) | 10.3% (inactive) |
| CC(C)(C)c1cc(CCC(=O)N2CCNCC2)c(C(C)(C)C)cc1O | 557 | -31.3% (inactive) | 18.7% (inactive) | 102 | -57% (inactive) | 101 | -0.411 (inactive) | -9e-05 (inactive) | 0.00515 (inactive) | 13.9% (inactive) | 27.5% (inactive) |
| CCOC(=O)C1=C(C)N(C)C(=O)NC1c1cccc(O)c1 (stereo not drawn) | 421 | 6.4% (inactive) | -6.7% (inactive) | 99.3 | -43.5% (inactive) | 124 | -0.259 (inactive) | -1.3e-05 (inactive) | 0.00604 (inactive) | 9.66% (inactive) | 17.5% (inactive) |
| COc1ccc(-c2nc3c(c(SCC(=O)N4CCOCC4)n2)COC(C)(C)C3)cc1 | 510 | 23.4% (active) | -8.2% (inactive) | 100 | 33% (inactive) | 117 | -0.387 (inactive) | 1.1e-05 (inactive) | 0.00848 (inactive) | 12.6% (inactive) | 19.9% (inactive) |
| CCCCN1C(=O)C2C(C(=O)Nc3cccc(OC)c3)C3C=CC2(O3)C1C(=O)NC1CCCCC1C (stereo not drawn) | 423 | 3.1% (inactive) | 1.7% (inactive) | 109 | -50% (inactive) | 112 | -0.503 (inactive) | -2.7e-05 (inactive) | 0.00569 (inactive) | 14.1% (inactive) | 24.4% (inactive) |
| COc1ccc2nc(N3CCC(C)CC3)c(C#N)cc2c1 | 380 | 7.3% (inactive) | -10.6% (inactive) | 108 | -59.3% (inactive) | 66.6 | -0.587 (inactive) | -9e-06 (inactive) | 0.00372 (inactive) | -48.2% (inactive) | -170% (inactive) |
| CC(C)[C@H](NC(=O)NC1CCCC1)C(=O)O | 252 | 2.5% (inactive) | 7.6% (inactive) | 87.5 | 3.3% (inactive) | 91.7 | -0.462 (inactive) | 2e-05 (inactive) | 0.0056 (inactive) | 5.42% (inactive) | 16.1% (inactive) |
